Hits are enriched below; roughly 2% of the tested compounds scored in any of these assays.
eIF4E-4G inh – eIF4E/eIF4G interaction inhibition in translation initiation. 220,000 compounds, 0.37% hits. inhibition, % at 21.7 µM. AID 782. TR-FRET eIF4E-eIF4GI(517-606) binding, 2 h. P63073+Q04637;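 active = inhibition above about 30%, limit read from the data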;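 also: 0% = full FRET control wells and 100% = background wells lacking eIF4GI fragment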
Ins promoter up – MIN6 insulin promoter up-regulation; z-score at 5 µM; 190,000 compounds, 0.3% hits; MIN6 insulin promoter-GFP reporter, high-content imaging; hits give high values; AID 1625;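 active = z-score above 3 at 5 µM with at least 500 cells counted in the well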
PERK inh – blocks human PERK kinase; 220,000 compounds, 0.17% hits; AID 1416; Q9NZJ5; CHO PERK-DD fusion, SEAP luminescence translation reporter; inhibition, % at 5.6 µM;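 active = inhibition above the mean inhibition of all tested compounds plus 3 SD, set separately per screening campaign, cut at about 2.9% in these data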;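 also: PERK kinase domain activated by AP20187 dimerizer at 100 nM; 0% = DMSO with dimerizer and 100% = rapamycin at 8.4 µM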
Insulin prom inh – TRM-6 insulin promoter activity inhibition; TRM-6 cells (human fetal islet line), insulin promoter-eGFP reporter, imaging; reporter expression induced with tamoxifen; 130,000 compounds, 0.9% hits; inhibition, % at 2 µM;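 active = inhibition above the mean plus 3 SD, with well images judged a real hit on visual review, cut at about 60% in these data, passing the limit was not always enough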
Autophagy HCS – alters autophagy in cells; MEF GFP-LC3 puncta imaging; test concentration mostly 10 µM; calls only at 10 µM (by protocol); 190,000 compounds, 0.98% hits;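 active = percentage of spot-positive cells more than 3 SD above its plate mean, without a fluorescence outlier flag or 80% toxicity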;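 also: spot-positive cell cutoff set from DMSO-treated cells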
* = called active by the depositor; i = inactive; ? = inconclusive; / = no result shown; + = active, no number; [ ] = another dose, or the depositor's remark.

SMILES	eIF4E-4G inh	Ins promoter up	PERK inh	Insulin prom inh	Autophagy HCS
CCOC(=O)C1CCCN(Cc2ccc(OCC)cc2)C1 (centres undefined)	-9	-0.06	-1	-64	i
COc1cc2cccc(OC)c(=O)c2c(OC)c1OC	0	1.1	1	/	i
CCN(CC)CCN(C(=O)c1ccc(S(=O)(=O)N2CCCCC2)cc1)c1nc2cc3c(cc2s1)OCO3	-1	0.85	1	75*	i
CCN(CC)c1ccc(/C=N/Nc2nc(C)cc(=O)[nH]2)c(O)c1	-1	?	0	85*	i
Cc1ccc2c(c1)nnn2C1CCN(C(=O)C2CCCCC2)CC1	4	-2.5	0	-124	i
Nc1ccc2oc(-c3ccccn3)nc2c1	5	0.23	1	9	i
c1ccc2[nH]c(SN3CCOCC3)nc2c1	44*[fluorescence artefact?]	0.42	1	-21	i
Cc1cc(=O)oc2cc(OCC(=O)OCC(=O)Nc3ccccc3C(C)C)ccc12	4	-0.48	1	60*	i
COC(=O)Nc1ccc(S(=O)(=O)N2CCCC(C(=O)N3CCCCCC3)C2)cc1 (centres undefined)	5	-0.62	0	/	+
c1csc(CNc2nc(-c3cccs3)nc3ccccc23)c1	0	-0.49	1	-7	i
O=C1Nc2ccccc2N(O)N1c1cc(-c2cccc(Cl)c2)no1	-8	0	1	41	i
Oc1ccc(C=NC2CCCCC2)c(O)c1	1	/	1	7	i
CC1=C(C#N)C(=O)N(C2CCS(=O)(=O)C2)C(=O)/C1=C\c1ccco1 (centres undefined)	63*	-0.06	1	/	/
CC(C)(CCl)C(=O)Nc1ccc(C(F)(F)F)cc1	2	-0.06	2	85*	i
COc1ccc(-n2nc(C(=O)c3cccs3)cc(-c3nc4ccccc4[nH]3)c2=N)cc1	7	/	1	17	+
COc1cc(Cl)c(C)cc1NC(=O)CNC(C)c1ccccc1OC (centres undefined)	-1	-0.85	0	-58	i
O=C(N/N=C/c1ccccc1)c1n[nH]c2c1CCCC2	0	0.13	0	/	i
CCc1nc2cc([N+](=O)[O-])c([N+](=O)[O-])cc2[nH]1	4	0.28	1	75*	i
CCc1ccc(NC(=O)c2cc(C(C)C)on2)cc1	3	3.4*	0	10	i
CCOc1ccc(C2/C(=C(/O)c3ccccc3)C(=O)C(=O)N2CCCN(C)C)cc1OC (centres undefined)	/	/	1	29	i
COc1ccc(C2=NCC(CSc3nccc(=O)[nH]3)S2)cc1 (centres undefined)	5	/	1	86*	i
CCC(=O)n1nc(-c2ccccc2)nc1NCc1ccccc1	-10	0.75	0	86*	i
CCC(C(=O)OCC(=O)Nc1cccc(OC)c1)c1ccccc1 (centres undefined)	0	-1.1	1	73*	i
COc1ccc(CNC(=O)COC(=O)c2ccccc2C(=O)c2ccccc2)cc1	2	-0.31	1	/	i
O=C1Nc2ccccc2N(O)N1c1cc(-c2ccccc2Cl)no1	-1	-0.19	3.2*	/	i
SMILES	eIF4E-4G inh	Ins promoter up	PERK inh	Insulin prom inh	Autophagy HCS
CCn1c(SCC(=O)Nc2nc(-c3ccccc3)cs2)nc2c1c(=O)n(C)c(=O)n2C	22	-0.25	1	/	i
COc1cccc(/C=N/N2CCN(C)CC2)c1	15	/	1	73*	i
C/C(=N\NC1=N[C@H]2CS(=O)(=O)C[C@H]2S1)c1ccccc1	-8	-0.09	3.3*	/	/
O=C(Cn1sc2ccccc2c1=O)NC12CC3CC(CC(C3)C1)C2	41*	-0.67	1	/	i
CCOC(=O)N1CCC(N(CCOC)C(=O)Nc2ccc(Cl)c(Cl)c2)CC1	-2	-0.28	0	/	+
NS(=O)(=O)c1cc(C(=O)N2CCc3ccccc32)c(Cl)cc1Cl	10	0.35	0	-25	i
Cc1ccc(C(=O)CSc2nsc(C)c2C#N)cc1	12	-0.26	1	0	i
O=C(Nc1nnc(SCc2ccc(F)cc2)s1)c1ccc2ncsc2c1	54*	-0.86	1	/	i
CCc1nnc(NC(=O)CSc2ncnc3c2cnn3-c2ccc(OC)cc2)s1	-6	0.66	0	/	i
CCC(C(=O)OCC(=O)Nc1cccc(S(=O)(=O)NC2=NCCCCC2)c1)c1ccccc1 (centres undefined)	2	4*	0	/	i
Nc1c(C(=O)Nc2ccccc2)sc2nc(-c3cccnc3)ccc12	-4	1.1	0	/	/
COC(=O)C1=C(C)N(CC2CC2)C(=O)N[C@H]1c1ccc(Br)cc1	-6	-0.23	0	-10	i
CCCNC(=O)c1sc2c(c1C(=O)Nc1ccccn1)CCCC2	1	-0.65	-1	-145	+
CCc1nnc(NC(=O)CSc2nnc(-c3ccoc3C)n2-c2ccc(C)cc2)s1	-2	0.02	0	/	i
CC1CCC(C(C)C)C(OCC(O)CNC(C)c2ccccc2)C1 (centres undefined)	0	-1.1	-1	/	i
Cc1cc(NC(=O)c2c(C)noc2C)no1	2	1.2	0	/	/
N=C1c2ccccc2CN1NC(=O)CC12CC3CC(CC(C3)C1)C2	1	-0.03	-1	-14	i
O=C(Nc1nnc(COc2ccc(F)cc2)s1)Nc1ccccc1F	-8	0.91	0	/	/
Cc1nc(=O)c(-c2ccccc2)c(C)n1-c1ccc(O)cc1	12	-0.4	-1	100*	i
CC(=O)c1cccc(NC(=O)c2cc(C(C)C)on2)c1	-4	-0.66	0	/	/
S=C(Cc1cccnc1)N1CCOCC1	-2	0	0	21	i
COc1ccc(-c2nn(-c3ccccc3)cc2/C=C2/SC(=S)N(Cc3ccco3)C2=O)c(C)c1	3	-0.21	3	-90	i
O=C(Nc1ccc([N+](=O)[O-])cc1)Nc1nc(-c2ccc(Cl)s2)cs1	1	-0.66	0	78*	i
Cc1cc2c(cc(C(=O)OCC(=O)NCc3cccs3)n2C(C)C)o1	-6	-1.8	0	-75	+
Cc1cc(N)n2ncc(-c3ccccc3)c2n1	8	0.35	0	87*	i
O=C(COC(=O)c1ccc(Cl)nc1)c1ccc2c(c1)OCCO2	1	-0.13	0	/	i
CCOC(=O)C1(C)C=C(Nc2ccccc2)C(=O)N1c1ccccc1 (centres undefined)	0	1.7	1	71*	i
O=C(O)c1ccc(-n2c(=O)c3ccccc3c3ccccc3c2=O)cc1	2	0.22	1	/	i
Cc1nnc(N2CCN(c3ccccc3)CC2)c2nn(-c3ccccc3F)c(C)c12	/	/	0	-27	i
